From PubChem BioAssay (Tox21) come the findings set out here.

A number with no mark means an inactive call. Records with an inconclusive call do not appear. Active and inactive are the calls of the source. Unless noted, calls follow the shape of the dose curve; as a rule, active = well fitted curve in the direction sought with a large enough effect in the repeat runs; inconclusive = weak or mixed curves; inactive = no such curve, though single readings can be large; an effect the other way counts as inactive or inconclusive.

Experiment [1] deals with Thyrotropin-releasing hormone receptor (Homo sapiens) (UniProt P34981). The experiment in a line: qHTS assay to identify small molecule agonists of the thyrotropin-releasing hormone receptor (TRHR) signaling pathway (AID 1346891; calls by dose curve; also: series mostly up to about 58 µM). Summed up:
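Screening of agonists relied on calcium signalling in HEK293 cells expressing human TRHR: dye loading 2 h at 37 °C preceded compound addition and a 3-min fluorescence time course.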
(In general: Quantitative high-throughput screening tests each substance at several concentrations.)

Experiment [2] in a line: Human pregnane X receptor (PXR) small molecule agonists, qHTS cell viability counter screen (AID 1346977). Also: nearly all actives have a fitted effect of over 50% in size. Also: potency is read from the fitted curve at half-maximal effect. In outline:
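Tox21 qHTS format; PXR-Luc HepG2, 2,000/well, charcoal-stripped FBS 5%. Cpd exposure 24hr. Read: CellTiter-Fluor fluorescence, multiplexed with luciferase.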

Experiment [3] in a line: Caspase-3/7 induction in HepG2 cells by small molecules, qHTS assay (AID 1346978). Also: nearly all actives have a fitted effect of over 15% in size. Summed up:
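Wild-type HepG2 cells, 2,000/well, settled 5 hr at 37 C and 5% CO2, then compound-treated for 17 hr; caspase-3/7 activity read by luminescent Caspase-Glo 3/7 after 30 min at room temperature.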

Experiment [4] is described as follows: Caspase-3/7 induction in CHO-K1 cells by small molecules, qHTS cell viability counter screen (AID 1346979). Also: nearly all actives have a fitted effect of over 35% in size. Also: potency is read from the fitted curve at half-maximal effect. In outline: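 CellTiter-Fluor viability check, qHTS format: wild-type CHO-K1, 16hr compound treatment, 1hr reagent incubation, fluorescence read.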
Experiment [5] can be described thus: Caspase-3/7 induction in CHO-K1 cells by small molecules, qHTS assay (AID 1346980). Also: nearly all actives have a fitted effect of over 15% in size. Summed up:
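Wild-type CHO-K1 cells exposed to compounds for 17hr at 37 C, 5% CO2. Caspase-3/7 activity then measured by Caspase-Glo 3/7 luminescence after 30min at room temperature.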

Experiment [6] is described as follows: Caspase-3/7 induction in HepG2 cells by small molecules, qHTS cell viability counter screen (AID 1346981). Also: series mostly up to about 92 µM; nearly all actives have a fitted effect of over 30% in size. Summed up: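 Wild-type HepG2 cells (2,000/well) were allowed to settle for 5 hr at 37 C, 5% CO2, then dosed with compounds in DMSO by pin transfer. After 16 hr at 37 C, CellTiter-Fluor was added and fluorescence read 1 hr later.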
Experiment [7] deals with Nuclear receptor subfamily 1 group I member 2 (Homo sapiens) (UniProt O75469). As to the kind of experiment: Human pregnane X receptor (PXR) small molecule agonists, qHTS assay (AID 1346982). Also: nearly all actives have a fitted effect of over 35% in size. Also: potency is read from the fitted curve at half-maximal effect. Summed up: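 PXR-Luc HepG2 cells (CYP3A4 promoter-driven luciferase) were seeded in medium with 5% charcoal-stripped FBS, left 5 hr at 37 C, then exposed to compounds in DMSO for 24 hr. Luminescence was read after ONE-Glo addition.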
Sequence of Nuclear receptor subfamily 1 group I member 2 (Homo sapiens) (O75469 whole entry, looked up): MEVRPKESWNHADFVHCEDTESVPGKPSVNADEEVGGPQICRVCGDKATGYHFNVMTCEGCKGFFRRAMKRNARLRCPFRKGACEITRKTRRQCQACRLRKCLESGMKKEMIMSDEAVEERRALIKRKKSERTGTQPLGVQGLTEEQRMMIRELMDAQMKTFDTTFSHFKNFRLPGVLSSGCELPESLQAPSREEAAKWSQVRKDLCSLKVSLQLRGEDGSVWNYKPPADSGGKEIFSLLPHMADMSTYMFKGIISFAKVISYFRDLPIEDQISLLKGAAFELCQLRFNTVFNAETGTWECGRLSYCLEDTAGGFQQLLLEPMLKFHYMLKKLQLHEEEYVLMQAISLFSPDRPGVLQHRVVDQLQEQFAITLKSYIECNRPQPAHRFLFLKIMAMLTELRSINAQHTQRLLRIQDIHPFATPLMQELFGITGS

Sequence of Thyrotropin-releasing hormone receptor (Homo sapiens) (P34981 whole entry, looked up): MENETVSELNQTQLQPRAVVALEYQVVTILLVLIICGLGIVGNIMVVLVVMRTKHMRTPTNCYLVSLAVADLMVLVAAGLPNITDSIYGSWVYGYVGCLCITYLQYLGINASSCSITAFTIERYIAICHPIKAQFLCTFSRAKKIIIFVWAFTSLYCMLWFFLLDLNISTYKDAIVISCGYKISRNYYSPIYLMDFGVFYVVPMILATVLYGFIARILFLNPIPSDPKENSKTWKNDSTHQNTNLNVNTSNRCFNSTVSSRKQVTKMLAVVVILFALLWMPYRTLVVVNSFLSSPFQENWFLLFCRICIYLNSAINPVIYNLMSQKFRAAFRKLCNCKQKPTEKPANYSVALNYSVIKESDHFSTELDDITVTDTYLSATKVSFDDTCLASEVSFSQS

Turning to `C=C[Si]1(C)O[Si](C)(C=C)O[Si](C)(C=C)O[Si](C)(C=C)O1` (configuration not stated), the result in experiment [1] was inactive. Moreover, the Potency result in experiment [2], in experiment [3], in experiment [4] and in experiment [5] was “inactive” in each case.

`CCOc1ccccc1O`: the molecule was called inactive in experiment [1]. Moreover, the Potency result in experiment [2], in experiment [3], in experiment [4], in experiment [5], in experiment [6] and in experiment [7] was “inactive” each time.

`CCc1cnc(C(=O)O)c(C(=O)O)c1`: the outcome in experiment [1] was inactive. Also, the Potency result in experiment [2], in experiment [3], in experiment [4], in experiment [5], in experiment [6] and in experiment [7] was “inactive” throughout.

On to `O=C(O)c1cccc(C(=O)O)c1C(=O)O`, for which, in experiment [1], the molecule was called inactive. Moreover, the Potency result in experiment [2], in experiment [3], in experiment [4], in experiment [5], in experiment [6] and in experiment [7] was “inactive” in each case.

Regarding `COC(=O)/C=C/C(C)=C\C=C\C(C)=C\C=C\C=C(C)\C=C\C=C(C)\C=C\C(=O)O`, in experiment [1], the call was inactive. For the same molecule, the Potency result in experiment [2], in experiment [3], in experiment [4], in experiment [5] and in experiment [6] was “inactive” each time. Also, in experiment [7], the Potency is 54.5 µM (active).

Consider `O=C(Nc1ccc2c(c1)Cc1ccccc1-2)C(F)(F)F`, for which the molecule was called inactive in experiment [1]. The Potency entry in experiment [2], in experiment [3], in experiment [4], in experiment [5] and in experiment [6] was “inactive” throughout. Further, in experiment [7], the Potency was 34.4 µM (active).

For the molecule `CCCC1CCCC(=O)O1` (configuration not stated), in experiment [1], the molecule was classed as inactive. For the same molecule, the Potency result in experiment [2], in experiment [3], in experiment [4], in experiment [5], in experiment [6] and in experiment [7] was “inactive” each time.

`CC(=O)Nc1ccccc1O`: the molecule was classed as inactive in experiment [1]. Also, the Potency entry in experiment [2], in experiment [3], in experiment [4] and in experiment [5] was “inactive” each time.

Take `C[C@H]1C[C@H]2[C@@H]3CCC4=CC(=O)C=C[C@]4(C)[C@@]3(F)[C@@H](O)C[C@]2(C)[C@@]1(O)C(=O)COP(=O)(O)O`: in experiment [1], the molecule was classed as inactive. In addition, the Potency entry in experiment [2], in experiment [3], in experiment [4], in experiment [5] and in experiment [6] was “inactive” each time.

Turning to `CCCOC(C)=O`, the molecule was classed as inactive in experiment [1]. The Potency result in experiment [2], in experiment [3], in experiment [4], in experiment [5], in experiment [6] and in experiment [7] was “inactive” in each case.

For the molecule `CC(=O)c1ccc(Cl)c(Cl)c1Cl`, in experiment [1], the result was inactive. For the same molecule, the Potency entry in experiment [2], in experiment [3], in experiment [4], in experiment [5], in experiment [6] and in experiment [7] was “inactive” throughout.

Take `NC(=O)c1ccccc1`: the result in experiment [1] was inactive. The Potency entry in experiment [2], in experiment [3], in experiment [4], in experiment [5], in experiment [6] and in experiment [7] was “inactive” each time.

Regarding `COC(=O)C(C)(C)C`, the molecule was called inactive in experiment [1]. Moreover, the Potency result in experiment [2], in experiment [3], in experiment [4], in experiment [5], in experiment [6] and in experiment [7] was “inactive” throughout.

For `CC(C)=CCC/C(C)=C/C=N/O`, the molecule was called inactive in experiment [1]. Also, the Potency entry in experiment [2], in experiment [3], in experiment [4], in experiment [5] and in experiment [6] was “inactive” throughout. Moreover, the Potency in experiment [7] is 34.4 µM (active).

As for `COc1ccc(/C=C/c2cc(OC)cc(=O)o2)cc1`, the molecule was called inactive in experiment [1]. The Potency entry in experiment [2], in experiment [3], in experiment [4], in experiment [5] and in experiment [6] was “inactive” throughout. Also, the Potency in experiment [7] was 8.84 µM (active).

Consider `N#Cc1ccc(CC(=O)c2cccc(C(F)(F)F)c2)cc1`, for which the molecule was called inactive in experiment [1]. Besides, the Potency result in experiment [2], in experiment [3], in experiment [4], in experiment [5] and in experiment [6] was “inactive” each time.

In the case of `C=Cc1ccc(C=C)cc1`, in experiment [1], the call was inactive. The Potency entry in experiment [2], in experiment [3], in experiment [4], in experiment [5], in experiment [6] and in experiment [7] was “inactive” each time.

Take `CCCCCCCCC(=O)OCC(C)OC(=O)CCCCCCCC` (configuration not stated): in experiment [1], the result was inactive. The Potency entry in experiment [2], in experiment [3], in experiment [4], in experiment [5], in experiment [6] and in experiment [7] was “inactive” in each case.

Take `CCN(CC)CC(=O)OCC(=O)[C@@]1(O)CC[C@H]2[C@@H]3CCC4=CC(=O)CC[C@]4(C)[C@H]3[C@@H](O)C[C@@]21C`: in experiment [1], the call was inactive. The Potency entry in experiment [2], in experiment [3], in experiment [4] and in experiment [5] was “inactive” throughout.

Consider `Cc1cc(N)n(-c2ccccc2)n1`, for which the molecule was classed as inactive in experiment [1]. Moreover, the Potency result in experiment [2], in experiment [3], in experiment [4], in experiment [5] and in experiment [6] was “inactive” throughout.

Regarding `CCC[Si](OC)(OC)OC`, the molecule was called inactive in experiment [1]. The Potency entry in experiment [2], in experiment [3], in experiment [4], in experiment [5], in experiment [6] and in experiment [7] was “inactive” each time.

Take `O=C(O)c1ccc2cc(O)ccc2c1`: the outcome in experiment [1] was inactive. The Potency result in experiment [2], in experiment [3], in experiment [4], in experiment [5], in experiment [6] and in experiment [7] was “inactive” each time.

Take `O=[N+]([O-])c1ccccc1CCO`: the molecule was called inactive in experiment [1]. Moreover, the Potency entry in experiment [2], in experiment [3], in experiment [4], in experiment [5], in experiment [6] and in experiment [7] was “inactive” each time.

In the case of `CC(C)CC(C)(C)C`, the result in experiment [1] was inactive. The Potency entry in experiment [2], in experiment [3], in experiment [4], in experiment [5], in experiment [6] and in experiment [7] was “inactive” in each case.

`Cc1nc(C)c(C)nc1C`: the result in experiment [1] was inactive. The Potency result in experiment [2], in experiment [3], in experiment [4], in experiment [5], in experiment [6] and in experiment [7] was “inactive” each time.

As for `CCC(CC)C(=O)O`, in experiment [1], the call was inactive. Besides, the Potency entry in experiment [2], in experiment [3], in experiment [4], in experiment [5], in experiment [6] and in experiment [7] was “inactive” each time.

For `CC1=C(C)C(=O)C(CCCCC#CCCCC#CCO)=C(C)C1=O`, the call in experiment [1] was inactive. The Potency entry in experiment [2], in experiment [3], in experiment [5] and in experiment [6] was “inactive” in each case. Besides, the values for the Potency in experiment [4] and in experiment [7] were 29.8 µM (active) and 26.6 µM (active), respectively.

In the case of `Cc1cc(C)n(CO)n1`, in experiment [1], the molecule was called inactive. Besides, the Potency result in experiment [2], in experiment [3], in experiment [4], in experiment [5], in experiment [6] and in experiment [7] was “inactive” throughout.

Regarding `Cc1c(N=C=O)cccc1N=C=O`, the molecule was called inactive in experiment [1]. In addition, the Potency entry in experiment [2], in experiment [3], in experiment [4], in experiment [5], in experiment [6] and in experiment [7] was “inactive” in each case.

For the molecule `Cc1cc(C)c(C)c(O)c1`, the molecule was called inactive in experiment [1]. Besides, the Potency result in experiment [2], in experiment [3], in experiment [4], in experiment [5], in experiment [6] and in experiment [7] was “inactive” each time.

Consider `CO[C@@H]1[C@@H](O[C@@H]2O[C@H](C)[C@@H](O[C@H]3C[C@@](C)(O)[C@@H](O)[C@H](C)O3)[C@H](N(C)C)[C@H]2O)[C@@H](CC=O)C[C@@H](C)[C@@H](O[C@@H]2CC[C@H](N(C)C)[C@@H](C)O2)/C=C/C=C/C[C@@H](C)OC(=O)C[C@H]1OC(C)=O`, for which the result in experiment [1] was inactive. In addition, the Potency in experiment [2] was 26.6 µM (active). Moreover, the Potency entry in experiment [3], in experiment [4], in experiment [5] and in experiment [6] was “inactive” throughout.
